How the values were obtained:
[1] = tested on: Human papillomavirus type 1a protein E7 (residues 44-93); assay: HPV1a E7 fragment binders on microarrays, primary screen, biochemical, small-molecule microarray, residues 44-93, 635 nm fluorescence (AID 1108); details: small-molecule microarray binding, fluorescence 635 nm; higher = more signal;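 also: E7 fragment applied at 1 µg/mL in TBST for 1 h at 4 C; score combines spot fluorescence with its signal to noise ratio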
[2] = modulators of HCV replicon luciferase signal, primary screen, HCV replication inhibitor project, Huh7 cells, luciferase reporter (AID 1109); details: 48 h, higher = more signal;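 also: huh7 hepatoma cells harbouring a luciferase neomycin HCV replicon reporter; luciferase luminescence as measure of HCV replicon replication; test concentration not given here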
[3] = molecular target: Left-right determination factor 2 (Homo sapiens) (UniProt O00292); assay: LEFTY2 binders on small-molecule microarrays, primary screen, biochemical, small-molecule microarray, 635 nm fluorescence scan (AID 1110); details: LEFTY2 binding, higher = more signal
[4] = molecular target: Calmodulin-1 (Homo sapiens) (UniProt P0DP23); assay: CALM1 binders on microarrays, EGTA buffer, profiling panel, biochemical, small-molecule microarray, Cy5-labelled CALM1 (AID 1111); details: Cy5-CALM1 binding fluorescence, higher = more signal;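 also: labelled calmodulin applied in Tris saline Tween buffer holding calcium plus EGTA and DTT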
[5] = molecular target: Calmodulin-1 (Homo sapiens) (UniProt P0DP23); assay: calcium-bound CALM1 binders on microarrays, profiling panel, artefact control for SMM control-protein annotation, biochemical, small-molecule microarray, Cy5-labelled CALM1, plus calcium (AID 1112); details: Cy5-CALM1 binding fluorescence, higher = more signal;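 also: score merges spot fluorescence with signal to noise from triplicate slides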
[6] = small-molecule microarray binders of probe aWnt5a, primary screen, biochemical, biotinylated probe, 635/667 nm fluorescence (AID 1113); details: higher = more signal;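 also: score merges 667 nm fluorescence intensity with signal-to-noise per printed feature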
[7] = small-molecule microarray binders of probe aShh, primary screen, biochemical, biotinylated probe, 635/667 nm fluorescence (AID 1114); details: higher = more signal;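 also: probe is biotin-labelled aShh protein from a stem cell growth factor screen; measures binding of labelled protein to compounds printed on the slide; score merges feature fluorescence at 667 nm with signal-to-noise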
[8] = small-molecule microarray binders of probe aNog, primary screen, biochemical, biotinylated probe, 635/667 nm fluorescence (AID 1115); details: higher = more signal;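 also: probe is biotinylated aNog protein used at 0.15 µg/mL for 1 h at 4 C; z-score combines 667 nm fluorescence of each spot with its signal to noise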
[9] = molecular target: Torsin-1A-interacting protein 1 (Homo sapiens) (UniProt Q5JTV8); assay: LAP1 binders from COS7 cell lysate, primary screen, small-molecule microarray, 635/667 nm fluorescence (AID 1116); details: COS7-hLAP1 lysate binding, 635 nm fluorescence, higher = more signal
[10] = molecular target: Alpha-bungarotoxin (Bungarus multicinctus) (UniProt P60615); assay: alpha-bungarotoxin binders on microarray, profiling panel, artefact control for SMM control protein annotation, biochemical, small-molecule microarray, Alexa647 label, 635/667 nm fluorescence (AID 1117); details: alpha-BTX-A647 binding fluorescence, higher = more signal
Alpha-bungarotoxin (Bungarus multicinctus), sequence (P60615 whole entry, looked up): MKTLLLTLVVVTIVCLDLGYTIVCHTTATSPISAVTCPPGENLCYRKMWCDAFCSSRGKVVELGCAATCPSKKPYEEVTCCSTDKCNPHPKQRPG

Left-right determination factor 2 (Homo sapiens), sequence (O00292 whole entry, looked up): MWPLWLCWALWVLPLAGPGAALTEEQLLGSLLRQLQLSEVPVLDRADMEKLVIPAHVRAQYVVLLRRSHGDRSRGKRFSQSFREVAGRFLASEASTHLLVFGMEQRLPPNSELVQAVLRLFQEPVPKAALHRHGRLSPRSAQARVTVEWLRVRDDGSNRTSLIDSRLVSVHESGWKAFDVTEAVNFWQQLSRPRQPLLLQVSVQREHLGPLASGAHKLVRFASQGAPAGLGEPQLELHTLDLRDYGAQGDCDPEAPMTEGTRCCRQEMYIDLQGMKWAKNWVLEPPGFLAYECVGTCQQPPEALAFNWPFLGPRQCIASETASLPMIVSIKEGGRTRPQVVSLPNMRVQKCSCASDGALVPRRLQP
Torsin-1A-interacting protein 1 (Homo sapiens), sequence (Q5JTV8 whole entry, looked up): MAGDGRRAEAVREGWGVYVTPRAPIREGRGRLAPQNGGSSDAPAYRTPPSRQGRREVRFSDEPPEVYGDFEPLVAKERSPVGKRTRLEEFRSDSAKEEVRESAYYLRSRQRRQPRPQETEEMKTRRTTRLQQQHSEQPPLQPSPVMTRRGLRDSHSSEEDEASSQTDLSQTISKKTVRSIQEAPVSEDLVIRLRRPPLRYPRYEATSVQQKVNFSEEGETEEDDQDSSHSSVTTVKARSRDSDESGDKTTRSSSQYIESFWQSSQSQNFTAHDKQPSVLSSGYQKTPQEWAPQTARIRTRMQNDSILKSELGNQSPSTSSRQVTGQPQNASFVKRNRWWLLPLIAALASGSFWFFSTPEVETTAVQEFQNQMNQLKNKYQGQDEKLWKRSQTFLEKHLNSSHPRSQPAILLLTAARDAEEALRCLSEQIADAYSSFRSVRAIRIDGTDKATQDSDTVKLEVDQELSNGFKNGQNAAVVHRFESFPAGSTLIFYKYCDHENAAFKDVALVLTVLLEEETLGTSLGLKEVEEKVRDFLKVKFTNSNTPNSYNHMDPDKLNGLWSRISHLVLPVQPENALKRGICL

Row | Compound | composite z-score [1] | z-score [2] | composite z-score [3] | composite z-score [4] | composite z-score [5] | composite z-score [6] | composite z-score [7] | composite z-score [8] | composite z-score [9] | composite z-score [10]
1 | C=C(CCCC)/C(=C/C[C@@H](OC(C)=O)c1ccccc1OCCO)c1cc(C(=O)OC)ccc1OC | 0.129 | -2.13 | -0.346 | -0.421 | -0.798 | -0.124 | -0.0769 | 0.0459 | -0.107 | 1.15
2 | CN(C)CCCCNC(=O)[C@@H]1C[C@@H]2C(=O)N[C@@H](CCCCN)C(=O)N2[C@@H]1c1ccc(O)cc1 | 0.0215 | -1.04 | 0.886 | 1.53 | -0.288 | 0.0725 | 0.213 | 0.654 | 0.677 | 1.36
3 | CC(C)[Si](C#CCCCC#N)(Oc1ccccc1Br)C(C)C | 0.845 | -0.071 | 0.0224 | -0.154 | -0.159 | -0.0512 | -0.0553 | -0.213 | 0.528 | 0.453
4 | CCCCN1CC=CC23O[C@@H]4C=CCCOC(=O)C4[C@H]2C(=O)N(CCCCCO)[C@@H]3C1=O (stereo not given in full) | -0.977 | -0.698 | -0.646 | -0.107 | -0.589 | -0.208 | -0.138 | -0.033 | -0.865 | 0.0086
5 | CC1CC/C=C\[C@H]2OC34C=CCN(Cc5ccccc5)C(=O)[C@H]3N(C(C)CO)C(=O)[C@@H]4C2C(=O)O1 (stereo not given in full) | -1.75 | -0.514 | 0.267 | -0.756 | -0.857 | -0.148 | 0.0952 | -0.193 | -0.457 | -0.463
6 | COCCCNC(=O)[C@@]1(Cc2ccccc2CN=[N+]=[N-])N=C(c2ccc(OCCCO)cc2)O[C@H]1c1ccccc1CN=[N+]=[N-] | 1.37 | -3.39 | -0.443 | 1.36 | 0.875 | 0.173 | 0.311 | -0.69 | 0.852 | 1.84
7 | COC(=O)C[C@H]1O[C@@H](CCc2ccccc2)[C@@H](C)[C@@H]1[Si](C)(C)c1ccc(OC)cc1 | -0.504 | -0.638 | -0.0374 | -0.606 | 0.125 | -0.232 | -0.439 | -0.266 | -0.562 | -0.763
8 | CC(C)=CCCC(C)=CC(O)C1C=CC2C(=O)N(c3ccccc3)C(=O)C2N1Nc1ccc(C(C)C)cc1 (stereo not given) | 1.45 | -0.0821 | -0.0675 | 0.943 | 0.415 | 0.163 | 0.0839 | 1.6 | 0.203 | 0.925
9 | OCC1C=C(/C=C/c2ccccc2)CN1Cc1ccccc1Br (stereo not given) | -0.119 | -1.92 | 1.14 | 0.776 | -0.265 | 0.0375 | -0.0553 | -0.266 | 0.289 | 1.12
10 | COc1ccc(C(O)C2C=CC3C(=O)N(C)C(=O)C3N2N(c2ccccc2)c2ccccc2)c2ccccc12 (stereo not given) | -0.452 | 0.352 | 0.0468 | -0.078 | -0.511 | 0.0328 | -0.0011 | 0.0984 | 1.68 | 0.429
11 | C=CCNC(=O)[C@@H]1[C@H]2C(=O)O[C@H](c3ccccc3)[C@H](c3ccccc3)N2[C@H](c2ccc(OCCO)cc2)[C@@]12C(=O)N(C(=O)OCCOC)c1ccc(C#CCNC(N)=O)cc12 | 0.79 | -0.635 | 0.735 | 0.597 | 0.386 | 0.0136 | 0.275 | -0.42 | 0.55 | 1.53
12 | COC(=O)[C@]1(Cc2ccccc2)N=C(c2ccc(OCCCO)cc2)O[C@@H]1c1ccccc1N=[N+]=[N-] | 1.33 | -3.25 | 0.123 | 0.39 | 0.245 | -0.0236 | -0.0709 | -0.595 | -0.279 | 0.0359

Source: PubChem BioAssay
